# NPYLR7 agonist = mosquito NPYLR7 agonism; actives 0.15% (n = 270,000); AID 1259423; HEK293T NPYLR7/Galpha15, GCaMP6s calcium fluorescence; activation, % at 10 µM; in the data active means activation above about 40%;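 further: 0% = vehicle and 100% = reference agonist at the receptor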
# hcGAS lum = human cGAS inhibition. recombinant h-cGAS, ATP depletion, Kinase-Glo luminescence. inhibition, % at 12.5 µM. actives 0.081% (n = 290,000);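 further: 0% = vehicle reaction and 100% = reaction without DNA for no activity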
# mcGAS inh = inhibitors of mouse cGAS; Q8C6L5; recombinant cGAS, Kinase-Glo ATP depletion luminescence; actives 0.15% (n = 160,000); AID 1259399; inhibition, % at 12.5 µM;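 further: 0% = negative control wells and 100% = reference inhibitor with no enzyme activity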
# Active calls of the source: *; · = no result given; ! = not confirmed by another sample. In the library only some 0.24% were active in any assay of this set; here they are far more common. Unless noted, no stated cut-off is given here; in the data, active means inhibition above about 40%; inactive means the rest.
SMILES,NPYLR7 agonist,hcGAS lum,mcGAS inh
CC(C)N(CC(=O)Nc1nc(CC(=O)N2CCN(C(c3ccccc3)c3ccccc3)CC2)cs1)C(=O)c1ccco1,-12,-4,-4
Cc1cc2c(c(=S)[nH]1)C(=O)O/C2=C\c1c(C)[nH]c(C#N)c1C,-1,-12,·
O=c1c2c3c(sc2nc(SCCS(=O)(=O)F)n1-c1ccccc1)CCCC3,-4,-4,-5
O=[N+]([O-])c1ccc(Cl)c2nonc12,139*,-14,-5
O=c1c2ccccc2nc(CCl)n1-c1ccc(F)cc1,-2,0,48*
Cc1cc(C)cc(N2C(=O)NC(=O)/C(=C\c3ccco3)C2=O)c1,-8,5,7
O=[N+]([O-])c1cc(Cl)ccc1Cl,9,0,-2
Nc1nc(N2CCN3CCNC(=O)C3C2)c2cn[nH]c2n1 (centres undefined),5,3,·
Cc1nc(C)c(CNC2(c3ccccc3)CCCCC2)s1,2,-7,·
CC1=NCCc2c1[nH]c1cc(O)ccc21,65*,-2,-1
Cc1ccc(N2C(=O)NC(=O)/C(=C/c3cn(C)c4ccccc34)C2=O)cc1,2,-3,-1
CNC(=O)c1ccc(CN2CC=C(c3cnn(-c4ccccc4C)c3)CC2)o1,21,0,-8
O=C1COc2cc([N+](=O)[O-])c(Cl)cc2N1Cc1ccccc1,-3,-1,·
Nc1c2c(nc3sc4c(c13)CCCC4)CCCCC2,42*,-8,-6
CC(=O)N1CN(C(C)=O)CN(C(C)=O)C1,-5,-1,·
Cc1cc(C(=O)OCC(=O)N2CC3(C)CC2CC(C)(C)C3)c(C)n1C1CC1 (centres undefined),3,-4,·
Cc1ncc2c(c1-c1noc(-c3cccn3C)n1)CCNC2,15,-9,·
N#CC(C#N)=Cc1ccc(-c2ccccc2)cc1,-2,-4,49*
CNc1ncccc1C(=O)N1CCN(C)C2(CCN(C)CC2)C1,7,2,1
Oc1c(Cl)c(Cl)c(Cl)c(Cl)c1Cl,6,70*,·

# Screening data from PubChem.
